Source: PubChem BioAssay
Shown is part of a subset that was picked to be rich in hits.
Dicer inh = inhibitors of Dicer pre-microRNA processing, primary screen, biochemical, cat-ELCCA, chemiluminescence. Endoribonuclease Dicer (Homo sapiens), Q9UPY3. cat-ELCCA pre-miR-21 Dicer processing; hits give high values. z-score at 25 µM. actives 6% (n = 47,000). AID 1347074, 2019; in the data active = z-score above about 3, passing the limit was not always enough;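 also: higher signal means more uncleaved substrate so more Dicer inhibition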
Target sequence (Q9UPY3 whole entry, looked up): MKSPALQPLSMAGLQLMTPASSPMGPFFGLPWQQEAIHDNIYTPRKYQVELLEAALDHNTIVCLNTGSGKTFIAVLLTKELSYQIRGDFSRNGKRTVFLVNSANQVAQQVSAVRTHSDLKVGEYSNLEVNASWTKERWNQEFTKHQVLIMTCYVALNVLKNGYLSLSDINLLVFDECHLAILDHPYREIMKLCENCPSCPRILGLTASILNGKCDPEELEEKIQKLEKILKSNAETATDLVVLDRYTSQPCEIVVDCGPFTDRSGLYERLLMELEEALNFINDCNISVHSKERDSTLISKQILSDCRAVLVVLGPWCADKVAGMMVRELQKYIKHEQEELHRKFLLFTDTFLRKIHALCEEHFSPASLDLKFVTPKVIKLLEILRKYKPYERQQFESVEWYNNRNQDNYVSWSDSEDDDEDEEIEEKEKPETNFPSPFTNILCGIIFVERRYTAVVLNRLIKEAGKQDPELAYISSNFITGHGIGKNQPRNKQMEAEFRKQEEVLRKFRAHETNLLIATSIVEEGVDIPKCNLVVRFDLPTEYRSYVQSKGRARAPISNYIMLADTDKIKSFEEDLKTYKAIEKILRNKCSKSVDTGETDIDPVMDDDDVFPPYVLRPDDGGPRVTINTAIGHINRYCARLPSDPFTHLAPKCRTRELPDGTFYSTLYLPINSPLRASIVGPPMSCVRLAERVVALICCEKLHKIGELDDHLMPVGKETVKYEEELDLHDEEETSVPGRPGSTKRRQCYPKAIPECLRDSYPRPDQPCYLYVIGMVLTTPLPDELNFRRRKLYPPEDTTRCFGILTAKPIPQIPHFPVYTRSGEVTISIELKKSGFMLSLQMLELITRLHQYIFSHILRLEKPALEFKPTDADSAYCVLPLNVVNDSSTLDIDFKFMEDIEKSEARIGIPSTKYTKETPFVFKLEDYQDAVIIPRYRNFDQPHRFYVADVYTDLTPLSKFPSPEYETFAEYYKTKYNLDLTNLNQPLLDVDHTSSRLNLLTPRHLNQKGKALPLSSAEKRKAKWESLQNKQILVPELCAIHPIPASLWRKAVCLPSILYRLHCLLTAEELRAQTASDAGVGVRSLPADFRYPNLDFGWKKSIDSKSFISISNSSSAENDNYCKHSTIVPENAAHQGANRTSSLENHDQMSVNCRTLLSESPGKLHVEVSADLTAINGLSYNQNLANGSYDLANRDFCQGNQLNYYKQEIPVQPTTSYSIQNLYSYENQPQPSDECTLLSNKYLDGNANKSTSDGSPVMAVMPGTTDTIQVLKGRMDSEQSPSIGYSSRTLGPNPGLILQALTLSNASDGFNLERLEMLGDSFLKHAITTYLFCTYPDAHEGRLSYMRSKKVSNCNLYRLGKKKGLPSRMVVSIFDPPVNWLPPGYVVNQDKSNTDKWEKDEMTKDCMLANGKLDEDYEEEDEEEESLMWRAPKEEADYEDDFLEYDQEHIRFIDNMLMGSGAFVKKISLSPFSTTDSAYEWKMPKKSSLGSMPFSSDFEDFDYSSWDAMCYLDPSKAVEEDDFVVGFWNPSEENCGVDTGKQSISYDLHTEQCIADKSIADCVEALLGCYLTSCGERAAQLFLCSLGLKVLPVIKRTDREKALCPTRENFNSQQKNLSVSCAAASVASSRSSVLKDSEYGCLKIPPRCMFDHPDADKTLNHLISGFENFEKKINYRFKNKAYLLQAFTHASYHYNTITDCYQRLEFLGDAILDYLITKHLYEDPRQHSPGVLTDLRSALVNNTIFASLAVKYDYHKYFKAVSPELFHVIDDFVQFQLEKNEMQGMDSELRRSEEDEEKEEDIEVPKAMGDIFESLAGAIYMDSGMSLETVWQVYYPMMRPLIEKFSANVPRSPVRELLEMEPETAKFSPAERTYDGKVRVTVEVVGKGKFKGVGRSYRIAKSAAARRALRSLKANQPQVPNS
Each line names hits and unclear results; the compound was inactive in the other large screens.

CC(C)(C)c1ccc(NC(=O)Oc2ccccc2N2CCOCC2)cc1	none
CC1=C(C(=O)OC(C)C)C(c2ccccc2OC(C)C)C2=C(CCCC2=O)N1 (stereo unspecified)	none
CCOCCOC(=O)C1=C(C)NC2=C(C(=O)CCC2)C1c1ccc(C(=O)OC)cc1 (stereo unspecified)	Dicer inh 4.8
N#Cc1c(-c2ccc(F)cc2)c2c([nH]c1=O)-c1ccccc1SC2	Dicer inh 3.5
CC(C)CSc1ncnc2c1sc1nc3c(cc12)COC(C)(C)C3	none
O=C(O)CCCC(=O)N1N=C(c2cccs2)CC1c1cn(-c2ccccc2)nc1-c1ccccc1 (stereo unspecified)	none
CCOC(=O)CSc1nnnn1-c1ccc(C(=O)O)cc1	none
COC(=O)c1cc(=O)n2c(c1C(=O)c1cccs1)SCC2	Dicer inh 6.8
CCCC(=O)N(c1ccc2oc(=O)sc2c1)S(=O)(=O)c1ccc(Br)cc1	none
CC12CN3CC(C)(CN(C1)C3c1ccc(Cl)cc1)C2 (stereo unspecified)	Dicer inh 5.1
Cc1ccc(C2Nn3c(C)nnc3SC2C(=O)Nc2ccc(C)cc2Br)cc1 (stereo unspecified)	none
Fc1cccc(Cl)c1CSc1nc2ccccc2[nH]1	none
CCCC(=O)N(c1ccc2oc(=O)sc2c1)S(=O)(=O)c1ccc(F)cc1C	none
CCN1C(=O)C2(/C(=C(/O)c3ccc(OC)cc3)C(=O)C(=O)N2CCN(C)C)c2ccccc21 (stereo unspecified)	Dicer inh 4.3
CCOC(=O)c1c(N)sc(C)c1C	none
Cc1cc(=O)n2c(n1)NC(Nc1ccc(C(C)C)cc1)=NC2c1ccccc1 (stereo unspecified)	none
COC(=O)c1sc(-c2ccccc2)cc1N	none
C=CCn1c(Sc2ncc(C(=O)OC)cc2[N+](=O)[O-])n[nH]c1=O	none
CN(C(=O)CN1CCOCC1)n1cnc2ccsc2c1=O	none
CCOC(=O)c1cnc(NNC(C)=O)nc1C(F)(F)F	Dicer inh 3.1
COc1ccc(OCCC(=O)N/N=C/C=C/c2ccccc2)cc1	none
COc1ccc(CN2COc3ccc(F)cc3C2)cc1	none
COCCCNC(=S)NNS(=O)(=O)c1ccc(C)cc1	none
Nc1ccccc1SC1CC(=O)N(c2ccc(Oc3ccccc3)cc2)C1=O (stereo unspecified)	none
C/C(Nc1ccc(C)cc1)=C1/CCOC1=O	none
Cc1c(CO)c2ccccc2n1Cc1ccc(Cl)cc1	none
O=C(NC(=O)c1ccc(-c2cccs2)s1)SCc1cccs1	none
O=C(Nc1ccc(N2CCOCC2)cc1)c1ncn[nH]1	none
COc1ccc(-n2ncc(C(=O)NCc3c(Cl)cccc3Sc3ccc(Cl)cc3)c2C)cc1	none
COCCCNS(=O)(=O)c1ccc(NS(=O)(=O)c2ccc(C)cc2)cc1	Dicer inh 4.7
Fc1ccccc1Nc1nc(-c2ccccn2)cs1	none
CCSCCOC(=O)C1=C(C)NC2=C(C(=O)CC(c3ccc(OC)cc3)C2)C1c1ccc(F)cc1 (stereo unspecified)	none
FC(F)(F)c1cccc(N2CCN(C3=Cc4ccccc4CC3)CC2)c1	none
CC1=C(C#N)C(c2cccc(Oc3ccccc3)c2)C2=C(CCCC2=O)N1 (stereo unspecified)	none
COc1cccc(CN2CCN(Cc3ccc4c(c3)OCO4)CC2)c1OC	Dicer inh 3.5
Cc1cccc(NCN2C(=O)c3ccccc3C2=O)c1C	none
O=[N+]([O-])c1ccc(Oc2c(Cl)cc(S(=O)(=O)N3CCOCC3)cc2Cl)c(Cl)c1	none
O=C(CSc1ccccn1)N1CCN(S(=O)(=O)c2ccccc2)C1	Dicer inh 3.4
CC(=O)Nc1cc(N2CCOCC2)c(F)cc1[N+](=O)[O-]	none
O=C(O)c1cccc(Cn2cnc([N+](=O)[O-])n2)c1	none
CC(C)Nc1nc(NC(C)C)nc(N(C)C#N)n1	Dicer inh 7
Cc1c(CNC(=O)c2cc3n(n2)C(C(F)(F)F)CC(c2ccc4c(c2)OCO4)N3)cnn1C (stereo unspecified)	none
O=S(=O)(CS(=O)(=O)Oc1ccc(Cl)cc1Cl)Oc1ccc(Cl)cc1Cl	none
Cc1ccc2c(c1)-c1cc(C)nn1C(c1ccc(N(C)C)cc1)N2 (stereo unspecified)	Dicer inh 6.8
Cn1c2c(c(=O)n(C)c1=O)CN(CCc1ccccc1)CN2	none
COC(=O)CN1c2ccccc2NC2=C(C(=O)CC(C)(C)C2)C1c1ccco1 (stereo unspecified)	none
FC(F)(F)c1ccc2[nH]c(=S)[nH]c2c1	none
CN(C(=O)Cn1nc(C(F)(F)F)c2c1CCCC2)c1ccccc1	Dicer inh 3.8
O=[N+]([O-])c1cc(F)ccc1/C=C/N1CCCC1	none
NC(=O)N/N=C/c1ccc2c(c1)OCO2	none
C=CCN1C(=O)C2(/C(=C(/O)c3ccc(C)c(F)c3)C(=O)C(=O)N2CCN(C)C)c2ccccc21 (stereo unspecified)	none
CCc1ccc2[nH]c(C)c(CN3CCN(CC)CC3)c(=O)c2c1	none
CSc1ccc(-c2c(-c3cccs3)cc(-c3ccc(Cl)cc3)n2C)cc1	none
CC1=C(C(=O)OCC2CCCO2)C(c2ccc(N(C)C)cc2)C2=C(CCCC2=O)N1 (stereo unspecified)	none
O=C1c2ccccc2C(=O)N1CNc1ccc(Oc2ccc(Cl)cc2)cc1	none
Cc1cc(C)cc(NC(=O)Oc2ccccc2N2CCCCC2)c1	none
O=c1c(-c2ccccc2)coc2c(CN3CCCCC3)c(O)ccc12	none
Cc1nc2ccccc2n1Cc1nc2ccccc2n1C	none
CCOc1ccc(S(=O)(=O)N(C(=O)C(C)C)c2ccc3oc(=O)sc3c2)cc1	Dicer inh 3.1
COC(=O)C1=C(C)NC2=C(C(=O)CC(c3ccccc3)C2)C1c1ccccc1Br (stereo unspecified)	Dicer inh 7.6
CN(C)c1ccc(C(=O)CC2(O)C(=O)N(Cc3ccc(Cl)cc3)c3ccccc32)cc1 (stereo unspecified)	none
CN1CCN(c2cc(-c3ccccc3)nc3ccccc23)CC1	none
Clc1ccc(-c2cn3cc(Cc4ccccc4)sc3n2)cc1	none
Cc1ncc(S(=O)(=O)C(C)(C)C)c(N)n1	none
Cc1nc2ccc(NC(=O)C(Cl)Cl)cc2o1	none
CCN(CC)S(=O)(=O)c1cccc(-c2cn3ccc(C)cc3n2)c1	none
Cc1ccc(/C=C2/N=C(c3ccccc3)NC2=O)o1	none
C=C(C)Cc1c(C)nc(SCC(=O)c2ccc(Cl)cc2)[nH]c1=O	none
N#Cc1c(-c2ccc(F)cc2)c2c([nH]c1=O)-c1ccccc1CC2	none
CCOC(=O)CSc1nc2sc3c(c2c(=O)n1-c1ccccc1)CCN(C)C3	none
CC1=C(C(=O)OC(C)C)C(c2ccc(N(C)C)cc2)C2=C(CCCC2=O)N1 (stereo unspecified)	none
O=S(=O)(c1ccc2c(c1)OCCO2)N1CCN(Cc2ccc3c(c2)OCO3)CC1	none
CCCCc1c(C)nc(SC)[nH]c1=O	Dicer inh 5.3
OCCNc1ncnc2c1c(-c1ccccc1)c(-c1ccccc1)n2Cc1ccco1	Dicer inh 5.9
Cc1ccc(NC(=S)N2CCc3sccc3C2C)cc1Cl (stereo unspecified)	none
COc1ccc(-c2nc(-c3ccc(Cl)cc3)no2)cc1OC	none
N[C@@H](CCCC(=O)O)C(=O)O	none
CCOC(=O)c1c[nH]c2ccc(C(F)(F)F)cc2c1=O	none
CC1(C)CC(=O)C2=C(C1)Nc1cc3c(cc1C2c1ccc(Br)cc1)OCO3 (stereo unspecified)	Dicer inh 4.7
CCCc1nc2ccccc2n1CC(O)COc1ccc(Cl)cc1 (stereo unspecified)	none
N#Cc1c(-c2ccc(Cl)cc2)nc(Nc2ccc(Cl)cc2)[nH]c1=O	none
CCN(CC)c1nc2ccccc2c(=O)s1	Dicer inh 3.7
C=CCOC(=O)c1sc(N2C(=O)c3oc4ccccc4c(=O)c3C2c2ccccc2F)nc1C (stereo unspecified)	none
O=C(O)CSCC(=O)N1CCN(c2nc(-c3ccccc3)ns2)CC1	none
